For 31 compounds, outcome and AC50 results are on record in PubChem BioAssay (EPA / NIEHS).

Several values for one entry are separate records, joined by “and”; a condition that tells them apart may be missing. Identical values can stand only once. Inconclusive results are not listed. Activity calls are given as the source filed them. How the source made its calls: active means hit-call score of the fitted dose curve at least 0.9, where 1 is the maximum; inconclusive means response in the unintended direction; inactive means score below 0.9.

PGR (gene 5241), sequence (P06401 whole entry, looked up): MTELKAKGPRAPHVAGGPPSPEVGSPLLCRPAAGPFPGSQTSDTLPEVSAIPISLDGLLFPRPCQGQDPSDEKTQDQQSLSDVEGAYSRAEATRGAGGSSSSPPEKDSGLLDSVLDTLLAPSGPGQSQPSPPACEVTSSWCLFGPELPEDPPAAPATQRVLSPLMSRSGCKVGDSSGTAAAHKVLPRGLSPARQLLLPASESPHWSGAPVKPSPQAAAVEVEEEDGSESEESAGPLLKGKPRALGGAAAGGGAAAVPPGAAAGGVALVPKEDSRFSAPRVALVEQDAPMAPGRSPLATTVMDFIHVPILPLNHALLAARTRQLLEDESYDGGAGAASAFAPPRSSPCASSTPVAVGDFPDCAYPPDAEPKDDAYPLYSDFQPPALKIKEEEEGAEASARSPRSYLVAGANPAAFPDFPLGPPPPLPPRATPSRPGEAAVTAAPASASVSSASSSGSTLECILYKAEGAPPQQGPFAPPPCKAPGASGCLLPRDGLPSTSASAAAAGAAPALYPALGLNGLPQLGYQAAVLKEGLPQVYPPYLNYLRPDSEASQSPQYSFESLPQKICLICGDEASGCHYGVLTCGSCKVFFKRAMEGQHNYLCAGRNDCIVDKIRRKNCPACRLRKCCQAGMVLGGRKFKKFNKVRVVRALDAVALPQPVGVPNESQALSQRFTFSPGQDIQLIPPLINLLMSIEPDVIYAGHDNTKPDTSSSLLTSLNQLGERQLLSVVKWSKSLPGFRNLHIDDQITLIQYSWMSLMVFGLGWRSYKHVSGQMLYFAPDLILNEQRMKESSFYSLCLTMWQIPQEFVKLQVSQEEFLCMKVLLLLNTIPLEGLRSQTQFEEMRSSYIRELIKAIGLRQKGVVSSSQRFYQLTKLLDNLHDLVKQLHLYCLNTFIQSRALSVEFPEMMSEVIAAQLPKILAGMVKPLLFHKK
Androgen Receptor/SRC-1 Co-activator, AR (gene 367), sequence (P10275 whole entry, looked up): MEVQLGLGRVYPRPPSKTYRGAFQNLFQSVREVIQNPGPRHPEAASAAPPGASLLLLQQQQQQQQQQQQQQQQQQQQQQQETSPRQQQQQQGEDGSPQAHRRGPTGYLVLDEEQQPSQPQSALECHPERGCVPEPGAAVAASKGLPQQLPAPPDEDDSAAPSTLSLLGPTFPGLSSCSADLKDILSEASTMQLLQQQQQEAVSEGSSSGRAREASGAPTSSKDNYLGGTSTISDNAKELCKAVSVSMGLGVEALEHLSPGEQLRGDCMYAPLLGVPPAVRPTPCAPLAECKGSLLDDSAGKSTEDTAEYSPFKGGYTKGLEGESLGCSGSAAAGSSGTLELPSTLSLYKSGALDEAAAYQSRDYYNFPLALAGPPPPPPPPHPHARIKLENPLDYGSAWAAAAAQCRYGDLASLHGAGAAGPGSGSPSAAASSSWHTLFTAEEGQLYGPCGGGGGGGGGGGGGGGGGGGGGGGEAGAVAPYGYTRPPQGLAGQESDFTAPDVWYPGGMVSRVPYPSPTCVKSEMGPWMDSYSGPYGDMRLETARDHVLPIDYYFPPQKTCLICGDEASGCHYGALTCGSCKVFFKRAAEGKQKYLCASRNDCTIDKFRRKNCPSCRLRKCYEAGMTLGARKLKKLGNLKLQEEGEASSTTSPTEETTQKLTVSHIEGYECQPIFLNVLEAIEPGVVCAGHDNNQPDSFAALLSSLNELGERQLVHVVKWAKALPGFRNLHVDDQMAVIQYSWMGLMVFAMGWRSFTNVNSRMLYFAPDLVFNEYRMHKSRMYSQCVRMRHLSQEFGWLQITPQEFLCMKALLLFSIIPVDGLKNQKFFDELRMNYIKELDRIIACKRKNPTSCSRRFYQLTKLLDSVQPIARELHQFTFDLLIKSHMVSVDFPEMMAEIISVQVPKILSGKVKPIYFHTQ
human Peroxisome Proliferator-activated Receptor alpha (PPARa), PPARA (gene 5465), sequence (Q07869 whole entry, looked up): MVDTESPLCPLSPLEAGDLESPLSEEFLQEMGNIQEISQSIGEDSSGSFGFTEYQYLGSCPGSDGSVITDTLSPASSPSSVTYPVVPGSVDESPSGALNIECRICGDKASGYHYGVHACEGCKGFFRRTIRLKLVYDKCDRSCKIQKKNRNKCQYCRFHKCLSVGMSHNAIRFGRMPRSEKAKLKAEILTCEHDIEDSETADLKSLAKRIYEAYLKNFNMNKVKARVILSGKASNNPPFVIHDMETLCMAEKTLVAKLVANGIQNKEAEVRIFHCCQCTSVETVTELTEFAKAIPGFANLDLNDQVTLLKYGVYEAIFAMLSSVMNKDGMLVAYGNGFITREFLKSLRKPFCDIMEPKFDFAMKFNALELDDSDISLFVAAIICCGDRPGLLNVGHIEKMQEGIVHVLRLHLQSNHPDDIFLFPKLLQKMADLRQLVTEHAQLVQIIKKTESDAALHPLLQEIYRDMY

The target of the first assay is Androgen Receptor/SRC-1 Co-activator, AR (gene 367) (UniProt P10275). As to the kind of experiment: OT_AR_ARSRC1_0960: Odyssey Thera (OT) 16-hour HEK293T Protein-Complementation Assay for Androgen Receptor/SRC-1 Co-activator (AID 2283353).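 Further: actives raise the signal above DMSO so potency reflects increased AR and SRC-1 complex.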 Summed up:
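Endpoint is gain-of-signal N/C fluorescence ratio in the 488 nm channel versus DMSO, from at least 400 cells per image, measured 16 h post-dosing. Cells: HEK293T stably carrying split-Venus AR/SRC-1 complementation constructs.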
Take `O=C1CCCO1`: the outcome was inactive.
Take `Cc1cc(N=Nc2ccccc2C)ccc1N`: the AC50 was 36 µM (active).
Still for that read-out and setting: the figure for `C[C@]12C=CC3=C4CCC(=O)C=C4CC[C@H]3[C@@H]1CC[C@@H]2O` is 1.14 nM (active) and 2.3 nM (active) and 30 nM (active).
On to `O=C(Nc1ccccc1)c1ccccc1I`, for which the result was inactive.
Regarding `CC(C)(O)c1cnn2c(-c3ccc(F)c(-c4c(F)cccc4C#N)c3)cnc2n1`, the AC50 is 31.7 µM (active).
`Nc1ccc([N+](=O)[O-])cc1`: the compound was classed as inactive.
Consider `Nc1ccc(Cl)cc1N`, for which the compound was classed as inactive.
With `COC(=O)Nc1nc2ccccc2[nH]1`, the concentration at half-maximal activity (AC50) was 3.78 µM (active).
As for `CC(C)(OOC(C)(C)c1ccccc1)c1ccccc1`, the AC50 is 76.2 µM (active).
Regarding `CC(C)N(Cc1ccccc1)C(=O)C(C)(C)C`, the compound was called inactive.
For the compound `CO[C@@H]1[C@H](OC(=O)NC(=O)CCl)CC[C@]2(CO2)[C@H]1[C@@]1(C)O[C@@H]1CC=C(C)C`, the concentration at half-maximal activity (AC50) is 10.7 µM (active).
As for `CCNS(=O)(=O)C(F)(F)C(F)(F)C(F)(F)C(F)(F)C(F)(F)C(F)(F)C(F)(F)C(F)(F)F`, the call was inactive.
As for `CCCCC(CC)COC(=O)c1ccc(C(=O)OCC(CC)CCCC)c(C(=O)OCC(CC)CCCC)c1` (stereo not drawn), the result was inactive.
Still for that read-out and setting: the entry for `CNC(=O)Oc1cccc2c1OC(C)(C)C2` is “inactive”.
As for `O=[N+]([O-])C(Br)(CO)CO`, the AC50 was 71 µM (active).

The target is the same in a further assay. As to the kind of experiment: OT_AR_ARSRC1_0480: Odyssey Thera (OT) 8-hour HEK293T Protein-Complementation Assay for Androgen Receptor/SRC-1 Co-activator (AID 2283354).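 Further: hits raise the complementation signal above DMSO so AC50 marks enhancers.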 In a few lines: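 After 8 h dosing, stably expressing HEK293T cells with split-Venus AR/SRC-1 fusions were imaged (488, 635nm). The 488nm N/C ratio per image gave the endpoint, analysed in the positive direction against DMSO.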
On to `O=C1CCCO1`, for which the compound was called inactive.
Take `C[N+](C)(C)CC1CO1` (stereo not drawn): the result was inactive.
On to `Cc1cc(N=Nc2ccccc2C)ccc1N`, for which the AC50 was 67.5 µM (active).
As to `O=C(Nc1ccccc1)c1ccccc1I`, the call was inactive.
Still for that read-out and setting: the entry for `CC(C)(O)c1cnn2c(-c3ccc(F)c(-c4c(F)cccc4C#N)c3)cnc2n1` is “inactive”; for `Nc1ccc([N+](=O)[O-])cc1` it is “inactive”.
On the same count and under the same terms, the entry for `Nc1ccc(Cl)cc1N` is “inactive”; for `COC(=O)Nc1nc2ccccc2[nH]1` it is “inactive”.
On to `CC(C)(OOC(C)(C)c1ccccc1)c1ccccc1`, for which the AC50 is 71.1 µM (active).
For `CC(C)N(Cc1ccccc1)C(=O)C(C)(C)C`, the compound was called inactive.
As for `CO[C@@H]1[C@H](OC(=O)NC(=O)CCl)CC[C@]2(CO2)[C@H]1[C@@]1(C)O[C@@H]1CC=C(C)C`, the concentration at half-maximal activity (AC50) was 20.1 µM (active).
On to `CCNS(=O)(=O)C(F)(F)C(F)(F)C(F)(F)C(F)(F)C(F)(F)C(F)(F)C(F)(F)C(F)(F)F`, for which the outcome was inactive.
On the same count and under the same terms, the entry for `CCCCC(CC)COC(=O)c1ccc(C(=O)OCC(CC)CCCC)c(C(=O)OCC(CC)CCCC)c1` (stereo not drawn) is “inactive”; for `CNC(=O)Oc1cccc2c1OC(C)(C)C2` it is “inactive”.
As for `O=[N+]([O-])C(Br)(CO)CO`, the half-maximal activity concentration (AC50) is 72.1 µM (active).

For the next assay, the target named is rat Mineralocorticoid Receptor (MR), Nr3c2 (gene 25672) (UniProt P22199). As to the kind of experiment: NVS_NR_rMR: NovaScreen (NVS) Nuclear Receptor Binding Assay for rat Mineralocorticoid Receptor (MR) (AID 2283355). Summed up: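 Single-concentration duplicate screen (25 uM) of radioligand binding in adrenalectomized rat brain supernatant; scintillation detection 24 h after dosing. Positive and negative controls ran on each plate, and confirmed actives went to concentration-response.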
rat Mineralocorticoid Receptor (MR), Nr3c2 (gene 25672), sequence (P22199 whole entry, looked up): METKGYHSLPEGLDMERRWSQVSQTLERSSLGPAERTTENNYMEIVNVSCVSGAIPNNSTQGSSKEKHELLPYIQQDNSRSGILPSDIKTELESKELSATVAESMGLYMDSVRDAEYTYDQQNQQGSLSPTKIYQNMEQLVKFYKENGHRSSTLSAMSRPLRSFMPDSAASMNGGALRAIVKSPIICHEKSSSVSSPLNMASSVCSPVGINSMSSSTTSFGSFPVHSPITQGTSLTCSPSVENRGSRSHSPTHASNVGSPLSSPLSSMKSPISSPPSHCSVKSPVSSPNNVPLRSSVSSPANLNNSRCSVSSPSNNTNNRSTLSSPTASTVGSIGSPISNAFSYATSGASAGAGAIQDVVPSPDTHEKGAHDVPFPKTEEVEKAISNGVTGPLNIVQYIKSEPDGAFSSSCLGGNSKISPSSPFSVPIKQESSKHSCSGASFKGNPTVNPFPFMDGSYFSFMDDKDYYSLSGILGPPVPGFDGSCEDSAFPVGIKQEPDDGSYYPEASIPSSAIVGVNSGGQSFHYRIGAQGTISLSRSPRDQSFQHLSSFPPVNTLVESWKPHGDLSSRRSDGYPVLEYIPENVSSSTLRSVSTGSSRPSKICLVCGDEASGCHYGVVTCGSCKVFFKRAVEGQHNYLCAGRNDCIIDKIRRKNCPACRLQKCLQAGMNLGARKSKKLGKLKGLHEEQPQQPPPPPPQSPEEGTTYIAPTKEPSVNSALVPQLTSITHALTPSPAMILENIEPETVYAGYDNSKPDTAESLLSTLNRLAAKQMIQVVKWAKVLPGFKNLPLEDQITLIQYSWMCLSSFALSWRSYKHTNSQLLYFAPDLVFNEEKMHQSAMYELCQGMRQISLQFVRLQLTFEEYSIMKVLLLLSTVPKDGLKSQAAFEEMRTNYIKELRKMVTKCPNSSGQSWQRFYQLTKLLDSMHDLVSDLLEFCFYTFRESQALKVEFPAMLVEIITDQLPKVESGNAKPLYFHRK
Turning to `C[C@]12C=CC3=C4CCC(=O)C=C4CC[C@H]3[C@@H]1CC[C@@H]2O`, the AC50 is 69.1 nM (active) and 245 nM (active).
`CN(C)c1ccc(C(=O)c2ccc(N(C)C)cc2)cc1`: the call was inactive.
In the case of `c1ccc(C2CO2)cc1` (stereo not drawn), the result was inactive.
In the case of `CCC[CH2][Sn]([Cl])([CH2]CCC)[CH2]CCC`, the compound was called inactive.

The target of a further assay is Estrogen receptor (Homo sapiens) + Estrogen receptor beta (Homo sapiens) (UniProt P03372+Q92731). As to the kind of experiment: OT_ER_ERaERb_1440: Odyssey Thera (OT) 24-hour HEK293T Protein-Complementation Assay for Estrogen Receptor-alpha/-beta Homodimer (AID 2283356).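 Further: heteromer of ER alpha and ER beta binding domains; hits raise reporter fluorescence and both agonists and antagonists give an increase.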 Summed up: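 Heterodimerisation of ERα (aa 310-547) and ERβ (aa 263-489) ligand binding domains was tracked as fluorescence gain in stably transfected HEK293T cells following 24 h dosing, normalised to DMSO controls.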
Estrogen receptor (Homo sapiens) + Estrogen receptor beta (Homo sapiens), sequence (P03372 whole entry, looked up, the tested form may be a part): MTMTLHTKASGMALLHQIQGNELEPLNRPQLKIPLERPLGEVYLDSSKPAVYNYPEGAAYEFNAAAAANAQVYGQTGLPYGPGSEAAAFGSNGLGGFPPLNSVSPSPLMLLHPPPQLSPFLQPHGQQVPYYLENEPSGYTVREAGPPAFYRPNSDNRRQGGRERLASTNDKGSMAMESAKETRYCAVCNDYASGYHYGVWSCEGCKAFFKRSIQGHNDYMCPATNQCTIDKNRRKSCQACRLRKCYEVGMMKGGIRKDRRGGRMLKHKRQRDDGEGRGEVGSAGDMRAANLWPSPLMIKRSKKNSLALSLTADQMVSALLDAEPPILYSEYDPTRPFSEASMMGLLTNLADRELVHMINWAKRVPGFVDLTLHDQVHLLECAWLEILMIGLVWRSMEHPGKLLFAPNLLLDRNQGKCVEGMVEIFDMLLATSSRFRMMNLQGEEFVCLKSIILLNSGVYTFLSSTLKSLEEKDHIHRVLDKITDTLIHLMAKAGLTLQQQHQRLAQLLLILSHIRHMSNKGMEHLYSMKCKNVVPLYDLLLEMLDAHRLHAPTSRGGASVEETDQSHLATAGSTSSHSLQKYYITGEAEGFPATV
Estrogen receptor (Homo sapiens) + Estrogen receptor beta (Homo sapiens), sequence (Q92731 whole entry, looked up, the tested form may be a part): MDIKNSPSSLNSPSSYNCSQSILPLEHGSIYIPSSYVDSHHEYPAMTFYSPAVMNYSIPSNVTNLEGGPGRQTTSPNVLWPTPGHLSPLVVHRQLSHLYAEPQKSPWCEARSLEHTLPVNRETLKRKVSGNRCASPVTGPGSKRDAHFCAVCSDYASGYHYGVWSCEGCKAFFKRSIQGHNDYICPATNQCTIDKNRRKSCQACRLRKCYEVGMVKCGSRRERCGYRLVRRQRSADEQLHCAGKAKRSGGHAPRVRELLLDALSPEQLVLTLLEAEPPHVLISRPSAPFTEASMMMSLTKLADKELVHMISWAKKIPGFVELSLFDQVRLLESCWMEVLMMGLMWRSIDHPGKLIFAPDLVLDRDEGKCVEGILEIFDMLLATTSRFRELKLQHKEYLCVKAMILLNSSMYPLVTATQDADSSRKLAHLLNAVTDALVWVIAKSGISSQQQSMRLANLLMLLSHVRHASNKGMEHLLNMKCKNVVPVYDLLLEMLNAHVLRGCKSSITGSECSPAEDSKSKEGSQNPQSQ
Consider `OCCCBr`, for which the result was inactive.
Consider `CCCCCOC(=O)c1ccccc1C(=O)OCCCCC`, for which the AC50 was 42 µM (active).
As to `CCCCCCCCn1sccc1=O`, the result was inactive.
As to `[O-][Cl+]O`, the outcome was inactive.
Regarding `Nc1ccc(N=Nc2ccccc2)cc1`, the AC50 is 39.4 µM (active).
`C[N+](C)(C)CC1CO1` (stereo not drawn): the result was inactive.
Consider `O=C(Nc1ccccc1)c1ccccc1I`, for which the result was inactive.
Take `N#CC(Br)Br`: the outcome was inactive.
As to `ClC1=C(Cl)C2(Cl)C3C(Cl)C=CC3C1(Cl)C2(Cl)Cl` (stereo not drawn), the result was inactive.
Still for that read-out and setting: the entry for `CO[C@@H]1[C@H](OC(=O)NC(=O)CCl)CC[C@]2(CO2)[C@H]1[C@@]1(C)O[C@@H]1CC=C(C)C` is “inactive”; for `CNC(=O)Oc1cccc2c1OC(C)(C)C2` it is “inactive”.
`CC(C)COC(=O)c1ccccc1C(=O)OCC(C)C`: the AC50 was 31.1 µM (active).
For the compound `CCCCCCCCCCCCCN1CC(C)OC(C)C1` (stereo not drawn), the outcome was inactive.
Still for that read-out and setting: the entry for `[Cl-].[Cl-].[Hg+2]` is “inactive”; for `Cc1ccc([N+](=O)[O-])cc1` it is “inactive”.
Still for that read-out and setting: the entry for `OCCOCCO` is “inactive”.
Turning to `O=[N+]([O-])C(Br)(CO)CO`, the result was inactive.

The target in the next assay is Estrogen receptor beta (Homo sapiens) (UniProt Q92731). As to the kind of experiment: OT_ER_ERbERb_0480: Odyssey Thera (OT) 8-hour HEK293T Protein-Complementation Assay for Estrogen Receptor-beta/-beta Homodimer (AID 2283357).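 Further: active means signal gain over DMSO baseline.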 In a few lines: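 Fluorescence gain from complemented reporter fragments on ER-beta LBD homodimer in HEK293T was quantified against DMSO controls after 8 h treatment, fixation in 4% formaldehyde and Draq5 staining.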
Estrogen receptor beta (Homo sapiens), sequence (Q92731 whole entry, looked up, the tested form may be a part): as above
Take `CCCCCOC(=O)c1ccccc1C(=O)OCCCCC`: the AC50 is 29.9 µM (active).
For the compound `CCCCCCCCn1sccc1=O`, the outcome was inactive.
The same measure, in the same setting: for `[O-][Cl+]O` the value was “inactive”.
Regarding `Cc1cc(N=Nc2ccccc2C)ccc1N`, the AC50 was 12.1 µM (active).
As to `COC(=O)Nc1nc2ccccc2[nH]1`, the compound was classed as inactive.
For `CNC(=O)Oc1cccc2c1OC(C)(C)C2`, the call was inactive.
On to `CCCCCCCCCCCCCN1CC(C)OC(C)C1` (stereo not drawn), for which the compound was classed as inactive.
As to `OCCOCCO`, the compound was called inactive.

The target in the next assay is human Peroxisome Proliferator-activated Receptor alpha (PPARa), PPARA (gene 5465) (UniProt Q07869). Put plainly: NVS_NR_hPPARa: NovaScreen (NVS) Nuclear Receptor Binding Assay for human Peroxisome Proliferator-activated Receptor alpha (PPARa) (AID 2283359).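 Further: activity means loss of TR-FRET signal versus DMSO baseline.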 In a few lines:
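One-hour incubation, cell-free extracted protein, TR-FRET binding readout; signal loss vs DMSO scored. Screen: 25 uM duplicates, confirmatory dose series for actives.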
Regarding `Cc1cc(N=Nc2ccccc2C)ccc1N`, the compound was called inactive.
Still for that read-out and setting: for `CCNS(=O)(=O)C(F)(F)C(F)(F)C(F)(F)C(F)(F)C(F)(F)C(F)(F)C(F)(F)C(F)(F)F` the value was “inactive”.
Take `CCC[CH2][Sn]([Cl])([CH2]CCC)[CH2]CCC`: the AC50 is 0.0235 µM (active).
Consider `CC(C)COC(=O)c1ccccc1C(=O)OCC(C)C`, for which the compound was called inactive.
Same read-out and setting: the entry for `O=[N+]([O-])C(Br)(CO)CO` is “inactive”.

Another assay concerns the target PGR (gene 5241) (UniProt P06401). Put plainly: NVS_NR_hPR: NovaScreen (NVS) Nuclear Receptor Binding Assay for human Progestron Receptor (PR) (AID 2283360).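 Further: active means loss of bound radioligand signal versus DMSO baseline.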 Summed up: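 Competitive displacement of a labelled radioligand from T47D-derived receptor protein is measured in a cell-free format. Initial testing uses 25 uM in duplicate, with positive and negative controls on every plate.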
For `C[C@]12C=CC3=C4CCC(=O)C=C4CC[C@H]3[C@@H]1CC[C@@H]2O`, the concentration at half-maximal activity (AC50) was 0.00382 µM (active).
As for `Nc1ccc([N+](=O)[O-])cc1`, the result was inactive.
Turning to `c1ccc(C2CO2)cc1` (stereo not drawn), the outcome was inactive.
In the case of `CCC[CH2][Sn]([Cl])([CH2]CCC)[CH2]CCC`, the AC50 was 2.92 µM (active).
